Test results taken from PMC9911399, “Two distinct binding modes provide the RNA-binding protein RbFox with extraordinary sequence specificity”.
Substitutions are numbered along the chain they refer to; changes in the protein carry UniProt numbers. Over roughly 16,000 sequences, “ka relative to ugcaugu” has its median near 0.096; the highest 2% begin near 0.35. The full list was thinned out, with the highest values kept by preference.

B1: AGAGUGG (DNA:RNA)
RNA: GGGAGACCGGAAUUCAGAUUGUCCAGAGUGGUUAAAUCCCGUCGUAGCCACCA
DNA 1: CAATCTGAATTCCGGTCTCCC
DNA 2: TGGTGGCTACGACGGGATT
B2: UCUGGAG (DNA:RNA)
RNA: B1 RNA with A25U, G26C, A27U, U29G, G30A
DNA 1: CAATCTGAATTCCGGTCTCCC
DNA 2: TGGTGGCTACGACGGGATT
B3: AUGUAGG (DNA:RNA)
RNA: B1 RNA with G26U, A27G, G28U, U29A
DNA 1: CAATCTGAATTCCGGTCTCCC
DNA 2: TGGTGGCTACGACGGGATT
B4: AUCUCCA (DNA:RNA)
RNA: B1 RNA with G26U, A27C, G28U, U29C, G30C, G31A
DNA 1: CAATCTGAATTCCGGTCTCCC
DNA 2: TGGTGGCTACGACGGGATT
B5: GAUAAGU (DNA:RNA)
RNA: B1 RNA with A25G, G26A, A27U, G28A, U29A, G31U
DNA 1: CAATCTGAATTCCGGTCTCCC
DNA 2: TGGTGGCTACGACGGGATT
B6: GAAUACU (DNA:RNA)
RNA: B1 RNA with A25G, G26A, G28U, U29A, G30C, G31U
DNA 1: CAATCTGAATTCCGGTCTCCC
DNA 2: TGGTGGCTACGACGGGATT
B7: CCUCACA (DNA:RNA)
RNA: GGGAGACCGGAAUUCAGAUUGUCCCCUCACAUUAAAUCCCGUCGUAGCCACCA
DNA 1: CAATCTGAATTCCGGTCTCCC
DNA 2: TGGTGGCTACGACGGGATT
B8: GUCUUGA (DNA:RNA)
RNA: B1 RNA with A25G, G26U, A27C, G28U, G31A
DNA 1: CAATCTGAATTCCGGTCTCCC
DNA 2: TGGTGGCTACGACGGGATT
B9: GGAUUGA (DNA:RNA)
RNA: B1 RNA with A25G, G28U, G31A
DNA 1: CAATCTGAATTCCGGTCTCCC
DNA 2: TGGTGGCTACGACGGGATT
B10: GUUUGUC (DNA:RNA)
RNA: B7 RNA with C25G, C26U, C28U, A29G, C30U, A31C
DNA 1: CAATCTGAATTCCGGTCTCCC
DNA 2: TGGTGGCTACGACGGGATT
B11: GGCUUGC (DNA:RNA)
RNA: B1 RNA with A25G, A27C, G28U, G31C
DNA 1: CAATCTGAATTCCGGTCTCCC
DNA 2: TGGTGGCTACGACGGGATT
B12: GCUUGUC (DNA:RNA)
RNA: B7 RNA with C25G, C28U, A29G, C30U, A31C
DNA 1: CAATCTGAATTCCGGTCTCCC
DNA 2: TGGTGGCTACGACGGGATT
B13: GUCUUAA (DNA:RNA)
RNA: B1 RNA with A25G, G26U, A27C, G28U, G30A, G31A
DNA 1: CAATCTGAATTCCGGTCTCCC
DNA 2: TGGTGGCTACGACGGGATT
B14: GUCGUCU (DNA:RNA)
RNA: B1 RNA with A25G, G26U, A27C, G30C, G31U
DNA 1: CAATCTGAATTCCGGTCTCCC
DNA 2: TGGTGGCTACGACGGGATT
B15: GUCUUGC (DNA:RNA)
RNA: B1 RNA with A25G, G26U, A27C, G28U, G31C
DNA 1: CAATCTGAATTCCGGTCTCCC
DNA 2: TGGTGGCTACGACGGGATT
B16: GUCUUGU (DNA:RNA)
RNA: B1 RNA with A25G, G26U, A27C, G28U, G31U
DNA 1: CAATCTGAATTCCGGTCTCCC
DNA 2: TGGTGGCTACGACGGGATT
B17: UCGUGCG (DNA:RNA)
RNA: B7 RNA with C25U, U27G, C28U, A29G, A31G
DNA 1: CAATCTGAATTCCGGTCTCCC
DNA 2: TGGTGGCTACGACGGGATT
B18: UCGCCAG (DNA:RNA)
RNA: B7 RNA with C25U, U27G, A29C, C30A, A31G
DNA 1: CAATCTGAATTCCGGTCTCCC
DNA 2: TGGTGGCTACGACGGGATT
B19: ACGUCCU (DNA:RNA)
RNA: B7 RNA with C25A, U27G, C28U, A29C, A31U
DNA 1: CAATCTGAATTCCGGTCTCCC
DNA 2: TGGTGGCTACGACGGGATT
B20: AACCAGA (DNA:RNA)
RNA: B7 RNA with C25A, C26A, U27C, C30G
DNA 1: CAATCTGAATTCCGGTCTCCC
DNA 2: TGGTGGCTACGACGGGATT
B21: CAAACUC (DNA:RNA)
RNA: B1 RNA with A25C, G26A, G28A, U29C, G30U, G31C
DNA 1: CAATCTGAATTCCGGTCTCCC
DNA 2: TGGTGGCTACGACGGGATT
B22: AGAAGAU (DNA:RNA)
RNA: B1 RNA with G28A, U29G, G30A, G31U
DNA 1: CAATCTGAATTCCGGTCTCCC
DNA 2: TGGTGGCTACGACGGGATT
B23: UCCCCGG (DNA:RNA)
RNA: B1 RNA with A25U, G26C, A27C, G28C, U29C
DNA 1: CAATCTGAATTCCGGTCTCCC
DNA 2: TGGTGGCTACGACGGGATT
B24: AAAAAGC (DNA:RNA)
RNA: B1 RNA with G26A, G28A, U29A, G31C
DNA 1: CAATCTGAATTCCGGTCTCCC
DNA 2: TGGTGGCTACGACGGGATT
B25: AAAUUGC (DNA:RNA)
RNA: B1 RNA with G26A, G28U, G31C
DNA 1: CAATCTGAATTCCGGTCTCCC
DNA 2: TGGTGGCTACGACGGGATT
B26: GUCCACG (DNA:RNA)
RNA: B7 RNA with C25G, C26U, U27C, A31G
DNA 1: CAATCTGAATTCCGGTCTCCC
DNA 2: TGGTGGCTACGACGGGATT
B27: GCACGUA (DNA:RNA)
RNA: B7 RNA with C25G, U27A, A29G, C30U
DNA 1: CAATCTGAATTCCGGTCTCCC
DNA 2: TGGTGGCTACGACGGGATT
B28: GCACGAG (DNA:RNA)
RNA: B1 RNA with A25G, G26C, G28C, U29G, G30A
DNA 1: CAATCTGAATTCCGGTCTCCC
DNA 2: TGGTGGCTACGACGGGATT
B29: ACGUCCG (DNA:RNA)
RNA: B1 RNA with G26C, A27G, G28U, U29C, G30C
DNA 1: CAATCTGAATTCCGGTCTCCC
DNA 2: TGGTGGCTACGACGGGATT
B30: GCACGAA (DNA:RNA)
RNA: B7 RNA with C25G, U27A, A29G, C30A
DNA 1: CAATCTGAATTCCGGTCTCCC
DNA 2: TGGTGGCTACGACGGGATT
B31: CCGCACG (DNA:RNA)
RNA: B7 RNA with U27G, A31G
DNA 1: CAATCTGAATTCCGGTCTCCC
DNA 2: TGGTGGCTACGACGGGATT
B32: CGCACCG (DNA:RNA)
RNA: B1 RNA with A25C, A27C, G28A, U29C, G30C
DNA 1: CAATCTGAATTCCGGTCTCCC
DNA 2: TGGTGGCTACGACGGGATT
B33: GCGCACG (DNA:RNA)
RNA: B7 RNA with C25G, U27G, A31G
DNA 1: CAATCTGAATTCCGGTCTCCC
DNA 2: TGGTGGCTACGACGGGATT
B34: GCACGCG (DNA:RNA)
RNA: B7 RNA with C25G, U27A, A29G, A31G
DNA 1: CAATCTGAATTCCGGTCTCCC
DNA 2: TGGTGGCTACGACGGGATT
B35: ACGCACG (DNA:RNA)
RNA: B7 RNA with C25A, U27G, A31G
DNA 1: CAATCTGAATTCCGGTCTCCC
DNA 2: TGGTGGCTACGACGGGATT
B36: GCACGUC (DNA:RNA)
RNA: B7 RNA with C25G, U27A, A29G, C30U, A31C
DNA 1: CAATCTGAATTCCGGTCTCCC
DNA 2: TGGTGGCTACGACGGGATT
B37: GCACGUG (DNA:RNA)
RNA: B1 RNA with A25G, G26C, G28C, U29G, G30U
DNA 1: CAATCTGAATTCCGGTCTCCC
DNA 2: TGGTGGCTACGACGGGATT

Biological target: T1, RBFOX1 RRM RbFoxmut (Fox-RRM*) (Homo sapiens, UniProt Q9NWB1 109-208, R118D;E147R;N151S;E152T)
T1 sequence: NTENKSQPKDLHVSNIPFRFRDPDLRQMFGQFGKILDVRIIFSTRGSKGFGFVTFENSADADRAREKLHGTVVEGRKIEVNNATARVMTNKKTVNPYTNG
Assay: EMSA; HiTS-Eq, 1 nM pool, 10 min; buffer printed only for the single-RNA assays: 10 mM Tris pH 7.5, 150 mM NaCl, 3.4 mM EDTA, 0.001% NP-40, 30 C
Conditions: tags: His6 N-terminal (pET28a); label: 5' 32P
Summary of the method: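 A pool of RNA with 7 randomized nucleotides, 5′-radiolabelled and with DNA-annealed flanks, was equilibrated at 1 nM for 10 min in 50 µL with purified RbFox RRM, wild type or mutant, across increasing protein concentrations. Free RNA was separated by 8% native PAGE, excised, reverse-transcribed, barcoded by PCR and sequenced. Relative association constants were obtained from read-count changes of each RNA species versus the control reaction and normalised to the cognate motif.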

Compared with B1, B2 is lower in binding signal: 0.107 KA relative to UGCAUGU for the first, 0.0838 KA relative to UGCAUGU for the second.

First: B3
Second: B4
The binding signal of the first is higher: 0.128 KA relative to UGCAUGU for the first, 0.0926 KA relative to UGCAUGU for the second.

First: B5
Second: B6
The binding signal of the first is higher: 0.0905 KA relative to UGCAUGU for the first, 0.0832 KA relative to UGCAUGU for the second.

First: B7
Second: B8
The binding signal of the first is lower: 0.108 KA relative to UGCAUGU for the first, 0.407 KA relative to UGCAUGU for the second.

First: B9
Second: B10
The binding signal of the first is lower: 0.278 KA relative to UGCAUGU for the first, 0.305 KA relative to UGCAUGU for the second.

First: B11
Second: B12
The binding signal of the first is lower: 0.199 KA relative to UGCAUGU for the first, 0.248 KA relative to UGCAUGU for the second.

First: B13
Second: B14
The binding signal of the first is higher: 0.0967 KA relative to UGCAUGU for the first, 0.0809 KA relative to UGCAUGU for the second.

First: B15
Second: B16
The binding signal of the first is lower: 0.502 KA relative to UGCAUGU for the first, 0.639 KA relative to UGCAUGU for the second.

Compared with B17, B18 is lower in binding signal: 0.147 KA relative to UGCAUGU for the first, 0.0961 KA relative to UGCAUGU for the second.

Compared with B19, B20 is higher in binding signal: 0.0891 KA relative to UGCAUGU for the first, 0.107 KA relative to UGCAUGU for the second.

First: B21
Second: B22
The binding signal of the first is lower: 0.0603 KA relative to UGCAUGU for the first, 0.0749 KA relative to UGCAUGU for the second.

Compared with B23, B24 is lower in binding signal: 0.0768 KA relative to UGCAUGU for the first, 0.0699 KA relative to UGCAUGU for the second.

First: B25
Second: B26
The binding signal of the first is lower: 0.0959 KA relative to UGCAUGU for the first, 0.114 KA relative to UGCAUGU for the second.

First: B27
Second: B28
The binding signal of the first is lower: 0.382 KA relative to UGCAUGU for the first, 0.405 KA relative to UGCAUGU for the second.

First: B29
Second: B30
The binding signal of the first is lower: 0.121 KA relative to UGCAUGU for the first, 0.256 KA relative to UGCAUGU for the second.

First: B31
Second: B32
The binding signal of the first is higher: 0.236 KA relative to UGCAUGU for the first, 0.17 KA relative to UGCAUGU for the second.

First: B33
Second: B34
The binding signal of the first is higher: 0.397 KA relative to UGCAUGU for the first, 0.184 KA relative to UGCAUGU for the second.

First: B35
Second: B36
The binding signal of the first is higher: 0.354 KA relative to UGCAUGU for the first, 0.117 KA relative to UGCAUGU for the second.

In the case of B37, the binding signal is reported as 0.324 KA relative to UGCAUGU.
